Reference: paper PMC4336329 (PLoS ONE, 2015)
Screen size: about 310,000 compounds; about 14,000 (4.5%) showed an effect of 50% or more. The effect is printed as a negative number. The list comes from a sample in which strong results are over-represented; it also holds similar structures and randomly drawn compounds.

target: human ether-à-go-go-related gene (hERG) potassium channel (human, UniProt Q12809); assay: primary screen, population patch clamp on CHO cells stably expressing hERG; higher = less effect of the substance
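Also: peak tail current of the secondary pulse compared with the same well before compound.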

human ether-à-go-go-related gene (hERG) potassium channel, sequence (Q12809 whole entry, looked up): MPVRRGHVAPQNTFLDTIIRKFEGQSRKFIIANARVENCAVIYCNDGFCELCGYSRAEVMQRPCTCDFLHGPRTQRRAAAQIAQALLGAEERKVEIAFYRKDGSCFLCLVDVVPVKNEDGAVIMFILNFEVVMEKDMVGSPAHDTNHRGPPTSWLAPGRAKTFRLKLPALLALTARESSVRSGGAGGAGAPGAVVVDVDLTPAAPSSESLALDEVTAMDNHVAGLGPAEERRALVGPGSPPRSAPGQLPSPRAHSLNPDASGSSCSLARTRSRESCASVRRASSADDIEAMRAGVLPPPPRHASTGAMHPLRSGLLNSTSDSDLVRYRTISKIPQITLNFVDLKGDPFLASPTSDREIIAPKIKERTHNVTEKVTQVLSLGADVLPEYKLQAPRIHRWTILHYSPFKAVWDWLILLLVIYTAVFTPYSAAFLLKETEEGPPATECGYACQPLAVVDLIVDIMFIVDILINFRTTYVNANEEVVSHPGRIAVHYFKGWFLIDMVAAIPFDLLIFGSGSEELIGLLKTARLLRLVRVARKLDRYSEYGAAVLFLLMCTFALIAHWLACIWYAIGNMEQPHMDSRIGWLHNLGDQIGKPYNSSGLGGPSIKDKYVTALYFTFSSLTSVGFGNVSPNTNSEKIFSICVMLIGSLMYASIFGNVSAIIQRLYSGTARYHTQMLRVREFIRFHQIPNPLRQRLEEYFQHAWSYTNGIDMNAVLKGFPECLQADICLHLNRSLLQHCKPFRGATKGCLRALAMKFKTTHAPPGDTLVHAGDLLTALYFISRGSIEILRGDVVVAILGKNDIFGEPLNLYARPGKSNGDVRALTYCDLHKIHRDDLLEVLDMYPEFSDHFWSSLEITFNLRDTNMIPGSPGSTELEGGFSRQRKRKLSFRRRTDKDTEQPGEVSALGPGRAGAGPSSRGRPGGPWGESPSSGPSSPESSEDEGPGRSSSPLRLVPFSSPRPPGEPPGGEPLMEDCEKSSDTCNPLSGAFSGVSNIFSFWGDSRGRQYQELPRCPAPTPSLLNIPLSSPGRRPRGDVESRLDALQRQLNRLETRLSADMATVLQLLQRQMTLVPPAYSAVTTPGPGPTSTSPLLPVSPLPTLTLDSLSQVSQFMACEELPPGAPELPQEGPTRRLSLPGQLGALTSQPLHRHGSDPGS

| SMILES | hERG current change (%, negative = inhibition) at 10uM |
| --- | --- |
| Cc1cccc(Cn2c(SCCN3CCCCC3)nc3c2c(=O)[nH]c(=O)n3C)c1 | -79.1% |
| COc1ccccc1NC(=O)CN1CCC(c2nc3ccc(C)cc3[nH]2)CC1 | -57.7% |
| C(=N\Nc1nc(-c2ccccc2)cs1)/c1cccnc1 | -59.5% |
| CC(=O)O.COc1c(O)ccc(C2NC(=O)NC(C)=C2C(=O)Nc2ccccc2C)c1[N+](=O)[O-] (centres unmarked) | 31.9% |
| O=C(Nc1ccc(S(=O)(=O)NCc2cccnc2)cc1)c1ccco1 | 10.2% |
| Cc1ccc(-c2nnc(Cc3ccc(Cl)cc3)o2)cc1 | 8.63% |
| Cc1ccc(Nc2nc(N)nc(CN3CCN(C(=O)c4ccco4)CC3)n2)cc1Cl | -74% |
| COc1ccc(CCC(=O)NNC(=O)c2ccc(F)cc2)cc1 | 6.02% |
| COCCn1c(C)cc(C(=O)CSc2nnc(C3CC3)n2C2CC2)c1C | 5.4% |
| O=C(O)c1cccc2c(-c3ccccc3)c(-c3ccccc3)[nH]c12 | 18.5% |
| O=C1CCCS(=O)(=O)c2ccccc21 | 23.8% |
| CC(C)Cn1c(-c2ccco2)csc1=Nc1cccnc1 | 8.45% |
| COC(=O)c1c(-c2c(Cl)cccc2Cl)noc1C(=O)NNC(=O)N(C)C | 4.36% |
| COc1ccc(NCc2nnc(SCC(=O)Nc3ccc(OC)cc3OC)o2)cc1 | -9.35% |
| CCN(CCNCC(O)COCc1ccc(Cl)cc1)c1cccc(C)c1.O=C(O)C(=O)O (centres unmarked) | -18.2% |
| CN(c1ccc(C(=O)N2CCOCC2)cc1)S(=O)(=O)c1ccc(Cl)cc1 | -34.2% |
| CCc1ccc(OCCCC(=O)NCc2ccco2)cc1 | 1.95% |
| O=C(OC(C(=O)NCC1CCCO1)c1ccccn1)c1cccs1 (centres unmarked) | 1.83% |
| OCCC1CN(Cc2cccn2-c2ncccn2)CCN1CCc1ccccc1 (centres unmarked) | -68.2% |
| Cc1sc2nnn(CC(=O)N3CCN(C(=O)c4ccco4)CC3)c(=O)c2c1C | -32.4% |
| CC(C)Oc1cccc(C(=O)Nc2ccc(Br)cc2F)c1 | 7.79% |
| CCOc1ccc(N2CC(C(=O)NCCc3ccc(S(N)(=O)=O)cc3)CC2=O)cc1 (centres unmarked) | 12.1% |
| Cc1c(CCO)sc[n+]1CC(=O)OCCC12CC3CC(CC(C3)C1)C2.[Cl-] | 11.8% |
| CCOC(=O)CNc1c(-c2ccc(OC)cc2)nc2ccc(Cl)cn12 | -73.5% |
| COc1ccc([N+](=O)[O-])cc1N(CC(O)CN1CCCCC1)S(=O)(=O)c1ccccc1 (centres unmarked) | -11.2% |
| CCN(CC)c1ccc(S(=O)(=O)N2CCOCC2)cc1NC(=O)CSC(=S)N1CCCC1 | -32.2% |
| COC(=O)c1cccc(NC(=O)Cn2nnc3ccccc32)c1 | 0.234% |
| COc1ccc(-c2c(-c3cc(OC)cc(OC)c3)n(C)c3ccc(-c4ccc(S(N)(=O)=O)cc4)cc23)cc1 | 14.8% |
| OC(COc1ccc2c(c1)CCC2)CN1CCN(c2ccccc2F)CC1 (centres unmarked) | -14.6% |
